From the supplement of paper PMC6555819

Experiments:
Experiment in all cases: PBM binding z-score (relative to random genomic background probes); higher = stronger binding; sequences stand for … in GC…GCGATTGACAGCGTAGAATGAAGG
[1] = system: RARb homodimer (NR concentration 270 nM)
In short: (§1)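 The probes on custom Agilent 4×180K protein-binding microarrays were double-stranded, with 34-nt variable regions bearing direct-repeat seeds, single-nucleotide variants, half-site ablations and random human genomic background sequences. Incubation lasted 1 h with ligand-free nuclear receptor dimers in PBS pH 7.4, 2% milk, 0.02% Triton X-100, 1 mM DTT, 0.2 mg/mL BSA and 0.4 mg/ml salmon testes DNA. Antibodies against each partner (one per run) detected bound dimers, and fluorescence scans were regression-normalized. Binding z-scores take the random background probes as reference.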

[2] = system: RARg:RXRa (NR concentration 270 nM, RXRa partner concentration 90 nM)
In short: as §1

[3] = system: RARg homodimer (NR concentration 270 nM)
In short: as §1

[4] = system: RXRa DBDmut IVT, anti-RXR (DBD mutation: RXRa K156A/R161A, NR concentration 90 nM)
In short: as §1

[5] = system: RXRa homodimer (NR concentration 180 nM)
In short: as §1

[6] = system: THRa:RXRa (NR concentration 90 nM, RXRa partner concentration 90 nM)
In short: as §1

[7] = system: THRa homodimer (NR concentration 90 nM)
In short: as §1

[8] = system: VDR:RXRa (NR concentration 270 nM, RXRa partner concentration 90 nM)
In short: as §1

[9] = system: VDR homodimer (NR concentration 270 nM)
In short: as §1

| Sequence | PBM binding z-score [1] | PBM binding z-score [2] | PBM binding z-score [3] | PBM binding z-score [4] | PBM binding z-score [5] | PBM binding z-score [6] | PBM binding z-score [7] | PBM binding z-score [8] | PBM binding z-score [9] |
| --- | --- | --- | --- | --- | --- | --- | --- | --- | --- |
| AGAATGAGGTTACCATAGATCAGGGAAACGCTTG | 0.58 | 1.89 | 1.72 | 1.13 | 2.38 | 2.59 | 0.611 | 0.941 | 0.117 |
| CCTATTAGTTGACCATAAGGGTAACCGAAGCTCG | 1.5 | 1.01 | 0.877 | 0.493 | 0.639 | 1.3 | 1.19 | 0.776 | 1.2 |
| TAGCCTAGGTCATGCGGGCCAGTAAAGTGTCGGC | 2.88 | 3.9 | 4.1 | 1.04 | 2.94 | 2.98 | 0.78 | 2.75 | 0.405 |
| ATCTCTAGGTAAAGTTCAGTGAGAGATCGATAGA | 2.43 | 1.84 | 2.47 | 1.21 | 1.06 | 1 | 0.0803 | 1.64 | 1.28 |
| AGAATGAGGTTAAGATCAGGCAAACAGAATACAT | 0.764 | 2.13 | 1.63 | 0.944 | 2.49 | 2.86 | 0.441 | 1.23 | 0.247 |
| TAGCCTAGGTCAGATCAGGCCAGTATACGCTATA | 2.07 | 2.81 | 3.44 | -0.202 | 1.41 | 4.36 | 0.219 | 0.996 | -0.305 |
| CCTAGTCGGTCAGGAGGTCACACACCGGATATGA | 4.67 | 5.93 | 5.46 | 0.219 | 4.75 | 3.37 | 2.55 | 3.97 | 2.83 |
| AGAATGAGCTTATTAAGATCAGGGAATTGCGGTC | -0.66 | -0.341 | -0.0554 | -0.496 | -0.0846 | -0.273 | -0.456 | -0.43 | -0.554 |
| CCTAGTTGGTCAGGAGGTCACAGACCGGATATGA | 4.29 | 5.27 | 4.13 | 0.184 | 5.2 | 3.57 | 2.15 | 3.64 | 2.05 |
| TCAGACTGGTGAAGGTAACTCAGGTACGCAGTCG | -0.0938 | -0.218 | -0.262 | 0.596 | 0.463 | 0.985 | 0.0816 | 0.31 | -0.271 |
| AGAACGAGGGCAATGAATTGATAGCACGGGTGGC | 0.905 | 1.08 | 1.27 | 1.34 | 0.98 | 0.765 | -0.323 | 0.305 | 0.621 |
| TCTAGCAGGCCAGAGGGTCGCTCAAGAGGTACGG | 0.452 | 0.125 | 0.0431 | -0.342 | 0.375 | -0.276 | -1.24 | -0.181 | -0.526 |
| ATATGTAGGTTGAGGGTCATTCAGGTTGGTTCGC | 3.23 | 2.89 | 2.15 | 1.95 | 3.62 | 2.92 | 1.68 | 4.78 | 3.74 |
| CAAACTAGGGCACGAAAGGTCAAAGTCGAATGAC | 5.2 | 6.2 | 5.83 | 1.44 | 6.29 | 4.84 | 0.977 | 5.32 | 1.87 |
| CGTCCAAGGTCAATGATAGGTCAGTGAAAGCATT | 4.99 | 7.81 | 7.06 | 3.55 | 6.04 | 4.03 | 2.44 | 5.02 | 2.61 |
| GGAACGAGGGCAAAGCTGATAGCATCTGTCGACG | 0.567 | 1.03 | 1.5 | 2.13 | 0.836 | 0.546 | -0.597 | 0.367 | 0.452 |
